Measured values taken from PubChem BioAssay AID540345 (The Scripps Research Institute Molecular Screening Center, 2011).
A number with no mark means an inactive call. No rule for the calls is given here.

System: Phorbol Ester
Assay: off-target binding and CYP inhibition panel, profiling panel, selectivity assay for GPR7 antagonist project, biochemical, Ricerca HitProfilingScreen, CYP450, set 2 (AID 540345)
Conditions: Ricerca radioligand binding/CYP panel, at 10 µM, active compounds read high

`COc1ccc(Oc2c(Cl)cnn(C3c4ccccc4-c4ccccc43)c2=O)cc1` gave an inhibition of 0%.
